Screening data as filed in PubChem BioAssay.
Sampled rows, rich in hits. Any-hit rate of the full collection: about 1.2%.
VDR inh = blocks the human vitamin D receptor; P11473; VDR-SRC2-3 peptide fluorescence polarization, 2 h; Potency, µM, for inactives: max response, negative = inhibition, most hits filed as inhibitors; 400,000 tested, 0.93% active; AID 504847; further: potency means the concentration at half of the fitted maximal effect; on the % scale 0 is the no-effect control and ±100 the full control effect
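The screen uses fluorescence polarization to detect compounds that interfere with recruitment of the SRC2-3 coactivator peptide to VDR; plates are read after 2 h at room temperature.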
TRb-SRC2 inh = disrupts binding of human TR beta to SRC2. P10828. TRbeta-SRC2 peptide binding, fluorescence polarization; receptor liganded with 1 µM T3. Potency, µM (highest dose often 106 µM), for the others: at the highest dose activity change, negative = inhibition, actives largely listed as inhibitors. 280,000 tested, 0.065% active. AID 1469;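 further: potency means the concentration at half of the fitted maximal effect; plate controls were bound peptide for no effect and peptide without receptor for full effect; nearly all actives have a fitted effect of over 50% in size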
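Decrease in fluorescence polarization of 20 nM Texas Red SRC2 coactivator peptide flagged inhibition of its binding to 0.6 uM TRb LBD; 1 uM T3 included, incubation 5 hr, ex 555/em 632 nm.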
GCN5L2 inh-1 = inhibitors of human GCN5L2 histone acetyltransferase; Q92830; GCN5L2 HAT assay, ThioGlo1 CoA-SH fluorescence; Potency, µM (series often up to 58.9 µM), inactives show at the highest dose activity change, negative = inhibition, hits mostly inhibitors; 390,000 tested, 0.21% active; AID 504327; further: potency means the concentration at half of the fitted maximal effect; on the % scale 0 is the no-effect control and ±100 the full control effect
Target sequence (Q92830 whole entry, looked up): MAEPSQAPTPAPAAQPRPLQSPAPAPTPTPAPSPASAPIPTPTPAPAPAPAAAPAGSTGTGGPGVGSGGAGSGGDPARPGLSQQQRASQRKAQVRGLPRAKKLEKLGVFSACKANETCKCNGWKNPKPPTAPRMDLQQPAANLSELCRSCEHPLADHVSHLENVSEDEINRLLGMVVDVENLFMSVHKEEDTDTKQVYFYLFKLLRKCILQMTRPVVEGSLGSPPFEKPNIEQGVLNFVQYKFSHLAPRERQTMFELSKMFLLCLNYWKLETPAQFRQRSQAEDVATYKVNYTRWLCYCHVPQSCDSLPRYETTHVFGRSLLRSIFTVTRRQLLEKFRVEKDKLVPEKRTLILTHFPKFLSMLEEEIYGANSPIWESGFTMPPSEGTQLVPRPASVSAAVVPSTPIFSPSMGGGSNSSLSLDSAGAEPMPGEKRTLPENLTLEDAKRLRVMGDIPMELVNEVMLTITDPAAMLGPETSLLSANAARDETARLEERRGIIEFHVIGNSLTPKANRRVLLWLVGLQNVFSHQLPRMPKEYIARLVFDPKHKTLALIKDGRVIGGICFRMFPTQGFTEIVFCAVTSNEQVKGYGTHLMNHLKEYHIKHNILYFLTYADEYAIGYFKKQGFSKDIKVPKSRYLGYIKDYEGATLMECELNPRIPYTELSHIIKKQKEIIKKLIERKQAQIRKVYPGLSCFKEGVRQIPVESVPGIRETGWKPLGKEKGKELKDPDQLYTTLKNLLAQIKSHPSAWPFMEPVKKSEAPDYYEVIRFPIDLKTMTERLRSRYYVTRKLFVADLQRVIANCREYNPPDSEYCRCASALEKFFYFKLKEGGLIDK
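GCN5L2 (20nM final) in 50mM HEPES, 0.1mM EDTA pH 7.5, 0.01% Tween-20 was preincubated 15 min at room temperature with compound, then given ThioGlo1 (50uM), H3(1-25) peptide (75uM) and acetyl-CoA (70uM); CoA-thiol fluorescence (Ex340/Em540) was read at 0 and 20 min.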
TR SRC2 fluor cs = Texas Red fluorescence interference in TRb-SRC2 counter-screen; TRb/SRC2 Texas Red total fluorescence interference; Potency, µM (top dose mostly 106 µM), for the others: at the highest dose fluorescence change, negative = quenching; 280,000 tested, 0.29% active; AID 1479; active means well fitted curve in either direction with a large enough effect; inconclusive means small, poorly fitted or top-dose-only effect; further: potency means the concentration at half of the fitted maximal effect; on the % scale 0 is the no-effect control and ±100 the full control effect
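Human TRβ ligand-binding domain (0.6 uM) and Texas Red SRC2 peptide (20 nM) in Tris buffer with 1 uM T3 and 5% DMSO were incubated with pinned compound for 5 hr at ambient temperature. Total fluorescence was computed as S + 2P (555/632 nm).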
RGS12 GoLoco inh = inhibitors of human Gai1-RGS12 GoLoco interaction (red fluorophore); P63096; Gai1:RGS12 GoLoco peptide FP, rhodamine, 10 min; Potency, µM (highest dose often 61.6 µM), for inactives: at the top dose activity, negative = inhibition, usual class: inhibitors; 230,000 tested, 0.44% active; AID 880; active means well fitted inhibition curve with a large enough effect, not every such curve was filed as active; inactive means no such curve, though single readings can be large or run the other way; further: potency means the concentration at half of the fitted maximal effect; on the % scale 0 is the no-effect control and ±100 the full control effect; nearly all actives have a fitted effect of over 30% in size
GCN5L2 inh-2 = human KAT2A HAT inhibition, hit confirmation | shares compounds with GCN5L2 inh-1 | GCN5L2 HAT, ThioGlo1 CoA fluorescence, 20 min | Potency, µM, usual class: inhibitors | 140 tested, 70% active | AID 588347
Numbers without * were called inactive; ? = inconclusive; nt = not tested or not shown; [ ] = remark or other dose. Unless noted, the call rests on the fitted dose curve; in most records, active means well fitted curve in the direction sought with a large enough effect; inconclusive means small, poorly fitted or top-dose-only effect, or another doubt; inactive means no such curve, though single readings can be large; an effect the other way counts as inactive or inconclusive.

SMILES	VDR inh	TRb-SRC2 inh	GCN5L2 inh-1	TR SRC2 fluor cs	RGS12 GoLoco inh	GCN5L2 inh-2
COCCN(C(=O)COC(=O)c1cc2c(s1)CCC2)c1c(N)n(Cc2ccccc2)c(=O)[nH]c1=O	-12%	nt	?	nt	nt	11*
Cc1nc2ccc(NC(=O)c3ccc(Cl)c([N+](=O)[O-])c3)cc2s1	7%	-11%	2%	-2%	5%	nt
COc1ccc(CCn2c(O)cc3nn(-c4nc5ccccc5s4)c(=O)c-3c2C)cc1	-5%	?	25µM*	22µM*[quencher]	62%	?
CCN(C(=O)CSc1nnc(-c2cc3occc3n2C)n1-c1ccccc1C)c1cccc(C)c1	-2%	3%	-8%	-7%	nt	nt
O=C(COC(=O)c1c2c(nc3ccccc13)/C(=C/c1ccco1)CC2)NC1CCCC1	-7%	17%	13µM*	?	17%	7.3*
CSc1ccccc1C(=O)Nc1ncn[nH]1	-15%	nt	35µM*	nt	nt	32*
O=C(Nc1ccc(-c2nc3ccccc3s2)c(O)c1)C1=COCCO1	?	-3%	25µM*	0%	26%	23*
Cc1nc2ccc(NC(=O)c3cc([N+](=O)[O-])cc([N+](=O)[O-])c3Cl)cc2s1	?	-23%	?	3%	-12%	8.1*
C=CCOC(=O)c1cc(-c2ccc(/C=C3\C(=O)NC(=O)C(C#N)=C3C)o2)ccc1Cl	25µM*	12%	25µM*	-12%	25%	5.1*
O=C(Nc1ccccc1Cl)C(Cl)C(=O)c1ccccc1 (configuration not stated)	-11%	0%	-4%	0%	-9%	nt
Cc1ccc(C(=O)Nc2nc(=O)n(C(=O)CC(C)C)s2)cc1	?	10%	0%	0%	5%	nt
O=C(CNC(=O)C(c1ccccc1)c1ccccc1)OCC(=O)c1ccc2ccccc2c1	62%	nt	nt	nt	nt	nt
NNC(=O)c1[nH]c2ccc(Br)cc2c1-c1ccccc1	?	2%	-2%	-6%	-21%	nt
COc1ccc(NC(=O)COC(C)=O)cc1Cl	-6%	5%	-5%	-1%	-18%	nt
COc1ccc(CC(=O)n2[nH]c(=O)ccc2=O)cc1OC	45µM*	-1%	?	-2%	-30%	36*
COc1ccc(C(OCCN2CCC[C@H](C(=O)O)C2)(c2ccc(OC)cc2)c2ccc(OC)cc2)cc1	-13%	-5%	0%	-10%	nt	nt
COc1cc(/C=C(/C#N)c2nc3ccccc3[nH]2)ccc1OCC(=O)Nc1ccccc1C(C)C	0%	6%	?	1%	13%	?
COc1ccc2c(C(=O)NCCCCO)c(-c3ccc(S(C)(=O)=O)cc3)sc2c1	0%	nt	?	nt	nt	36*
CC[C@H](C)[C@H](NC(=O)[C@H](CC(=O)O)NC(=O)[C@H](CC(C)C)NC(=O)[C@H](Cc1cnc[nH]1)NC(=O)[C@H](C)NC(=O)[C@H](Cc1ccccc1)NC(=O)[C@H](Cc1ccc(O)cc1)NC(=O)[C@@H](NC(=O)[C@H](C)NC(=O)[C@H](CCC(=O)O)NC(=O)[C@H](CCCCN)NC(=O)[C@H](CC(=O)O)NC(=O)[C@H](CCSC)NC(=O)[C@H](CC(C)C)NC(C)=O)C(C)C)C(=O)N[C@H](C(=O)N[C@@H](Cc1c[nH]c2ccccc12)C(=O)O)[C@@H](C)CC	-5%	8%	0%	-2%	nt	nt
C=CC(=O)OCC(CO)(COC(=O)C=C)COC(=O)C=C	nt	-14%[201 µM]	nt	0%[201 µM]	11%	nt
O=C(C1=NN(c2ccccc2)C2C(=O)N(c3ccccc3Cl)C(=O)C12)c1ccccc1 (configuration not stated)	-9%	10%	?	-1%	8%	?
Cc1ccc2occ(CC(=O)Nc3ccc(Cl)c(C(F)(F)F)c3)c2c1	-12%	-1%	-14%	9%	nt	nt
CC(C)c1ccc(S(=O)(=O)/N=C2\C=C(NS(=O)(=O)c3ccccc3)C(=O)c3ccccc32)cc1	79µM*	nt	22µM*	nt	nt	9.1*
COc1ccc(NS(=O)(=O)c2ccc(Br)cc2)cn1	8%	nt	-4%	nt	nt	nt
O=C(O)CNC(=O)c1ccc([N+](=O)[O-])cc1	nt	6%	nt	-3%	-3%	nt
SMILES	VDR inh	TRb-SRC2 inh	GCN5L2 inh-1	TR SRC2 fluor cs	RGS12 GoLoco inh	GCN5L2 inh-2
O=c1c2ncn([C@@H]3O[C@@H]4COP(=O)(O)O[C@H]4[C@H]3O)c2nc2[nH]c(-c3ccccc3)cn12	7%	1%	8%	0%	nt	nt
O=C(Nc1cccc(S(=O)(=O)NC2=NCCC2)c1)c1cc(-c2ccco2)nc2ccccc12	-20%	14%	13µM*	?	36%	?
CCCNC(=O)c1ccc2c(=O)c(O)c(-c3ccsc3)[nH]c2c1	-21%	0%	32µM*	-1%	5%	16*
O=C1C=CC(=O)C(C2=C3C(=O)N(CCc4ccccc4)CC(=O)N3CCC2)=C1	32µM*	1%	14µM*	-2%	-37%	18*
NCCCC[C@H](NC(=O)[C@@H]1CCCN1C(=O)[C@H](CO)NC(=O)[C@H](CC(=O)O)NC(=O)CNC(=O)[C@H](CCCN=C(N)N)NC(=O)CN)C(=O)O	17%	1%	45%	-5%	nt	nt
O=C1CCCCCCCCCCC1	nt	-4%[201 µM]	nt	0%[201 µM]	nt	nt
C[n+]1ccccc1/C=C/c1ccc(C#N)cc1	0%	nt	?	nt	nt	29*
BrC(Br)C(Br)Br	nt	11%	nt	0%	-4%	nt
O=c1[nH]c(SCc2c(Cl)c(Cl)c(Cl)c(Cl)c2Cl)nc(=S)[nH]1	nt	nt	nt	nt	4%[14.2 µM]	nt
Cc1cc(N2C(=O)C(O)=C(C(=O)c3cc4ccccc4o3)C2c2cccc(Br)c2)no1 (configuration not stated)	?	nt	?	nt	nt	?
O=c1[nH]c2ccc(NCc3ccc(-c4ccccc4)o3)cc2[nH]1	14%	-9%	1%	-1%	nt	nt
COC(=O)C(C(=O)OC)C1O[C@@]23COCCC2(C)C3c2ccccc21 (some centres not stated)	nt	6%[11.2 µM]	nt	1%[11.2 µM]	nt	nt
